Source: PubChem BioAssay
A selection: hits, their analogues and other compounds. The true share with any hit is near 7.6%.
Cy5 interf NS3h: Cy5 fluorescence quenchers or enhancers, artefact control for HCV NS3 helicase inhibitor project, biochemical, ChemBridge library, Cy5 readout | Cy5-dT15 DNA with NS3h, fluorescence interference; actives lie on both sides; signal over control mean, under 1 quenches | fluorescence interference ratio at 100 µM | 6% of 16,000 active;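 active = compound fluorescence over control fluorescence at most 0.8, a quencher, or at least a set upper limit, an enhancer; inactive = ratio between 0.8 and the set upper limit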
NS3h inh CB: HCV NS3 helicase inhibitors, primary screen, biochemical, fluorescence polarization, ChemBridge library; NS3h Cy5-dT15 DNA binding; inhibition, % at 100 µM; 1.6% of 16,000 active; AID 687043, 2013;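 active = inhibition above the average over every tested compound plus 3 SD, cut at about 40% in these data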
* hit, by the source's call.

CCOc1ccc(C(=O)Nc2cc(Cl)ccc2C(=O)O)cc1 was read as Cy5 interf NS3h 0.973 and NS3h inh CB 15.6.
CC1CCCN(C(=O)c2ccccc2)C1 (stereo unspecified) was read as Cy5 interf NS3h 0.789* and NS3h inh CB 5.9.
Screening COC(=O)c1ccccc1NC(=O)c1cnn2c(C(F)(F)F)cc(-c3ccccc3)nc12 returned Cy5 interf NS3h 0.648* and NS3h inh CB -0.6.
`O=C(O)CCC(C(=O)O)N1C(=O)/C(=C\C(Cl)=C/c2ccc([N+](=O)[O-])cc2)SC1=S` (stereo unspecified) gave Cy5 interf NS3h 0.635* and NS3h inh CB 11.5.
Cc1cccc(N(CC(O)CN(Cc2ccccc2)Cc2ccccc2)S(=O)(=O)c2ccccc2)c1 (stereo unspecified) was read as Cy5 interf NS3h 0.705* and NS3h inh CB 20.7.
Screening O=C(COc1ccccc1Cl)Nc1c[nH]c(=O)[nH]c1=O returned Cy5 interf NS3h 1.3* and NS3h inh CB -37.0.
Screening CCOc1c(Br)cc(/C=C(\C#N)c2nn(-c3ccccc3)c(N)c2C#N)cc1OC returned Cy5 interf NS3h 0.98 and NS3h inh CB 3.5.
For Cc1ccc(NC(=O)N(Cc2ccccc2)C(C)C2CC2)cc1 (stereo unspecified) the results were Cy5 interf NS3h 0.595* and NS3h inh CB 9.6.
Screening COc1ccc(C(=O)NCc2ccccc2C)cc1 returned Cy5 interf NS3h 1.04 and NS3h inh CB 4.0.
CCCCNC(=O)/C(=C/c1ccc(C)o1)NC(=O)c1ccccc1 was read as Cy5 interf NS3h 0.66* and NS3h inh CB 16.8.
Screening CCOc1ccc(S(=O)(=O)N(CC(=O)Nc2ccc(C)cc2)c2ccc(C)cc2)cc1 returned Cy5 interf NS3h 0.966 and NS3h inh CB -5.0.
`COc1cc(SC)ccc1C(=O)n1nnc2ccccc21` gave Cy5 interf NS3h 0.921 and NS3h inh CB 9.2.
For CCOc1ccc(/C=N\N=C2\C(=O)Nc3ccccc32)cc1 the results were Cy5 interf NS3h 0.961 and NS3h inh CB -10.4.
`O=C(CSc1cc(Cl)ccc1Cl)Nc1ccccc1Br` gave Cy5 interf NS3h 0.977 and NS3h inh CB 7.0.
For CCC1(CO)COC(c2ccco2)OC1 (stereo unspecified) the results were Cy5 interf NS3h 1.07 and NS3h inh CB 2.3.
`O=C1C2=C(Nc3[nH]n(-c4ccccc4)c(=O)c3C2c2ccccc2)c2ccccc21` (stereo unspecified) gave Cy5 interf NS3h 0.763* and NS3h inh CB 6.0.
`COCCNC(=O)c1cc2nc(-c3ccccc3)cc(-c3ccccc3)n2n1` gave Cy5 interf NS3h 0.944 and NS3h inh CB 17.8.
`O=C(N/N=C\c1ccccc1O)/C(=C\c1ccc2c(c1)OCO2)NC(=O)c1ccccc1` gave Cy5 interf NS3h 1.1 and NS3h inh CB 4.6.
`Cc1cc(C=O)c(C)n1-c1ccc2ccccc2c1` gave Cy5 interf NS3h 0.89 and NS3h inh CB 7.1.
O=C(CSc1cc(Cl)ccc1Cl)Nc1cccc(C(F)(F)F)c1 was read as Cy5 interf NS3h 0.895 and NS3h inh CB -4.2.
Screening O=C1NN(c2ccccc2)C(=O)/C1=C/c1ccc(-c2ccc(F)cc2)o1 returned Cy5 interf NS3h 0.985 and NS3h inh CB 7.3.
COc1cc(NC(=O)c2ccc([N+](=O)[O-])cc2)ccc1NC(=O)c1ccco1 was read as Cy5 interf NS3h 0.941 and NS3h inh CB 1.3.
O=[N+]([O-])c1cc(N[C@@H]2O[C@H](CO)[C@@H](O)[C@H](O)[C@@H]2O)ccc1Cl was read as Cy5 interf NS3h 0.95 and NS3h inh CB -2.8.
`COCCNC(=O)/C=C/c1ccc2c(c1)OCO2` gave Cy5 interf NS3h 0.933 and NS3h inh CB 2.6.
`Cc1ccc(Nc2nc3ccc(C)cn3c(=O)c2/C=N\O)cc1` gave Cy5 interf NS3h 1.07 and NS3h inh CB 14.9.
O=C(CCN1C(=O)/C(=C/c2cccs2)SC1=S)Nc1ccc(F)cc1 was read as Cy5 interf NS3h 1.05 and NS3h inh CB 2.9.
Screening Cc1ccc(N=C2NC(=O)/C(=C\c3cccc(Br)c3)S2)cc1C returned Cy5 interf NS3h 0.792* and NS3h inh CB -0.3.
COc1ccc(N(CC(=O)Nc2ccccc2Br)S(C)(=O)=O)cc1 was read as Cy5 interf NS3h 1.3* and NS3h inh CB 17.6.
Screening O=C(NCCOc1ccc(F)cc1)c1cccc2ccccc12 returned Cy5 interf NS3h 0.883 and NS3h inh CB 1.7.
Screening CCC(C)NC(=O)CN(c1ccccc1OC)S(=O)(=O)c1ccccc1 (stereo unspecified) returned Cy5 interf NS3h 1.01 and NS3h inh CB -2.8.
Screening CN(C)CCNC(=O)c1ccc(F)cc1 returned Cy5 interf NS3h 1.02 and NS3h inh CB 12.4.
`CC(C)(C)CC(C)(C)NC(=O)c1ccc2nccnc2c1` gave Cy5 interf NS3h 0.609* and NS3h inh CB 4.0.
`Cc1ccc(-c2nnc(Nc3ccc4c(c3)ncn4C)c3ccccc23)cc1` gave Cy5 interf NS3h 0.911 and NS3h inh CB 18.4.
`Cc1ccc(N2C(=O)CC(NC3CCCC(C)C3C)C2=O)cc1` (stereo unspecified) gave Cy5 interf NS3h 1.04 and NS3h inh CB -23.3.
For O=C(Nc1ccc(Cl)c(Cl)c1)Nc1nnc(Cc2cccc(Br)c2)s1 the results were Cy5 interf NS3h 1.05 and NS3h inh CB 1.3.
O=Cc1ccc(OC(=O)c2ccccc2I)cc1 was read as Cy5 interf NS3h 0.698* and NS3h inh CB 15.2.
`O=[N+]([O-])c1cccc(N=Cc2ccc[nH]2)c1` gave Cy5 interf NS3h 0.68* and NS3h inh CB 9.6.
For O=c1[nH]c(=O)n(-c2ccccc2)c(O)c1C(c1cccnc1)c1c(O)n(-c2ccccc2)c(=O)[nH]c1=O the results were Cy5 interf NS3h 1.02 and NS3h inh CB 6.7.
Screening O=[N+]([O-])c1ccccc1NC(=NS(=O)(=O)c1ccccc1)c1ccccc1 returned Cy5 interf NS3h 0.991 and NS3h inh CB 5.1.
Cc1ccc(CNC(=O)C(=O)NCc2ccccc2)cc1 was read as Cy5 interf NS3h 1.25* and NS3h inh CB 9.1.
For Cc1ccc(S(=O)(=O)N=C2C=CC(=O)C(Br)=C2)cc1 the results were Cy5 interf NS3h 0.945 and NS3h inh CB 27.7.
For COc1ccccc1OCC(=O)Nc1ccc(S(N)(=O)=O)cc1 the results were Cy5 interf NS3h 1.01 and NS3h inh CB 2.3.
For CCOc1cc(OCC)cc(C(=O)Nc2ccc(F)cc2)c1 the results were Cy5 interf NS3h 1.03 and NS3h inh CB 20.3.
`COc1ccccc1Cc1noc(COc2ccc3ccccc3c2)n1` gave Cy5 interf NS3h 0.997 and NS3h inh CB 20.4.
Screening COc1cc(-c2cc(C(F)(F)F)n3ncc(C(=O)Nc4cccc5ccccc45)c3n2)cc(OC)c1OC returned Cy5 interf NS3h 1.08 and NS3h inh CB -0.6.
Screening COC(=O)c1c(C)oc2cc(Br)c(OCC(=O)c3ccc(OC)cc3)cc12 returned Cy5 interf NS3h 1.01 and NS3h inh CB 6.2.
`O=C(O)CCCC(=O)OCc1ccco1` gave Cy5 interf NS3h 0.996 and NS3h inh CB 48.0*.
Screening COc1cc(/C=C2\SC(=S)N(C(C)C)C2=O)ccc1O returned Cy5 interf NS3h 0.88 and NS3h inh CB 12.8.
Screening CSc1ccc(S(=O)(=O)N(CC(=O)Nc2ccc(C)cc2)c2ccc(C)cc2)cc1 returned Cy5 interf NS3h 0.675* and NS3h inh CB 22.2.
